Laboratory results as given in PubChem BioAssay (Tox21).
Several values for one entry are separate records, joined by “and”; a condition that tells them apart may be missing. Identical values can stand only once. Results filed as inconclusive are left out. A call without a number means that no potency is given here. Where a structure was tested more than once in an assay, its records may differ in their call. Activity calls are given as the source filed them. Unless noted, the call rests on the fitted dose curve; in most records, active means well fitted curve in the direction sought with a large enough effect in the repeat runs; inconclusive means weak or mixed curves; inactive means no such curve, though single readings can be large; an effect the other way counts as inactive or inconclusive.

How the values were obtained:
[1] = qHTS assay to identify small molecule antagonists of the glucocorticoid receptor (GR) signaling pathway - cell viability counter screen (AID 720693); further: nearly all actives have a fitted effect of over 55% in size
[2] = qHTS assay for identifying genotoxic compounds that show differential cytotoxicity against isogenic chicken DT40 cell lines with known DNA damage response pathways - wild type cell line (AID 743012); further: nearly all actives have a fitted effect of over 60% in size; further: potency means the concentration at half of the fitted maximal effect
Procedure, shortened: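 Cells (DT40 wild type, 300/well) are treated with DMSO-dissolved compounds after a ~0.5 h pre-incubation and kept 40 h at 37 C/5% CO2. Viability is then measured by CellTiter-Glo luminescence following 30 min at room temperature.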

[3] = qHTS assay for identifying genotoxic compounds that show differential cytotoxicity against isogenic chicken DT40 cell lines with known DNA damage response pathways - Rev3 mutant cell line (AID 743014); further: nearly all actives have a fitted effect of over 55% in size; further: potency means the concentration at half of the fitted maximal effect
[4] = qHTS assay for identifying genotoxic compounds that show differential cytotoxicity against isogenic chicken DT40 cell lines with known DNA damage response pathways - Rad54/Ku70 mutant cell line (AID 743015); further: nearly all actives have a fitted effect of over 60% in size; further: potency means the concentration at half of the fitted maximal effect
[5] = qHTS assay to identify small molecule antagonists of the androgen receptor (AR) signaling pathway - cell viability counter screen (AID 743033; further: nearly all actives have a fitted effect of over 45% in size)
[6] = qHTS assay to identify small molecule antagonists of the androgen receptor (AR) signaling pathway using the MDA cell line - cell viability counter screen (AID 743041; further: nearly all actives have a fitted effect of over 45% in size)
Procedure, shortened: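 MDA-kb2 AR-luc cells (MMTV-luciferase, AR/GR responsive) treated with compounds plus R1881 agonist for 16 h at 37C. CellTiter-Fluor added at 15.5 h; fluorescence read after 30 min in the same wells.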

[7] = molecular target: Androgen receptor (Homo sapiens) (UniProt P10275); test: qHTS assay to identify small molecule antagonists of the androgen receptor (AR) signaling pathway (AID 743035; active means well fitted inhibition curve with a large enough effect in the signal ratio in the repeat runs, not every such curve was filed as active; the % refers to the signal ratio; further: potency means the concentration at half of the fitted maximal effect)
Sequence of Androgen receptor (Homo sapiens) (P10275 whole entry, looked up): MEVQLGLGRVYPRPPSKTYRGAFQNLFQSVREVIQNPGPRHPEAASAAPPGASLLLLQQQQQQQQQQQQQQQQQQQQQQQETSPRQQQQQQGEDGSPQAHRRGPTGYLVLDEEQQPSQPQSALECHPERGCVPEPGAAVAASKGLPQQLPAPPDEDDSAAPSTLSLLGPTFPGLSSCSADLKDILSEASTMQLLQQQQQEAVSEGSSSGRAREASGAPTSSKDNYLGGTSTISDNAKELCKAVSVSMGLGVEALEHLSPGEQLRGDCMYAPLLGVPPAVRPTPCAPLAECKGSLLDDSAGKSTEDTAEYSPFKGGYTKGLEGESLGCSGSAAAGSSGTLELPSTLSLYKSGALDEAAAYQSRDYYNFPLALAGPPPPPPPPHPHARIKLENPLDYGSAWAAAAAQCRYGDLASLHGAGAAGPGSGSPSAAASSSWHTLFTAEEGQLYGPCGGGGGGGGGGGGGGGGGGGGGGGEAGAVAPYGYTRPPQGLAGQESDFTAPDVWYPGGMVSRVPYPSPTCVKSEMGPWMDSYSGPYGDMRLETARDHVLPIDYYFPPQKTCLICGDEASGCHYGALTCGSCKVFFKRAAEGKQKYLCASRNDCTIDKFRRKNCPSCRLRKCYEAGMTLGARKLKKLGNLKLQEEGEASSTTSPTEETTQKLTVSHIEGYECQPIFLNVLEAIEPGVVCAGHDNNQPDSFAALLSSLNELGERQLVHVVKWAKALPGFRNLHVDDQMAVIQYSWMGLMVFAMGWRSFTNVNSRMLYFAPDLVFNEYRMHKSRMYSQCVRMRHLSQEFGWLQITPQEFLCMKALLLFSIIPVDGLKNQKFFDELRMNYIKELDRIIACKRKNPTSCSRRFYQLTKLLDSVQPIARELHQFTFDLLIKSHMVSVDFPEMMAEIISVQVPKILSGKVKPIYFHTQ
Procedure, shortened: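 Antagonism is scored as loss of R1881-driven beta-lactamase reporter expression in HEK293 cells carrying the reporter under a UAS element, after 16 h co-treatment at 37C and a 2 h room-temperature FRET substrate read.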

[8] = molecular target: Androgen receptor (Homo sapiens) (UniProt P10275); test: qHTS assay to identify small molecule agonists of the androgen receptor (AR) signaling pathway (AID 743036; active means well fitted activation curve with a large enough effect in the signal ratio in the repeat runs, with a control signal flat, not every such curve was filed as active; the % refers to the signal ratio)
Procedure, shortened: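 AR-bla HEK293 cells, 2,000/well; 4 h preincubation 37C/5% CO2; compound (DMSO) 16 h at 37C; LiveBLAzer B/G FRET substrate 2 h RT; fluorescence intensity read-out.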

[9] = molecular target: Androgen receptor (Homo sapiens) (UniProt P10275); test: qHTS assay to identify small molecule agonists of the androgen receptor (AR) signaling pathway using the MDA cell line (AID 743040; further: nearly all actives have a fitted effect of over 20% in size)
Procedure, shortened: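 MDA-kb2 breast carcinoma cells carrying MMTV-luciferase (responsive to AR and GR), plated 5 h then treated 16 h with compounds at 37C, 0% CO2. Read-out was ONE-Glo luminescence after 30 min at room temperature.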

[10] = molecular target: Androgen receptor (Homo sapiens) (UniProt P10275); test: qHTS assay to identify small molecule antagonists of the androgen receptor (AR) signaling pathway using the MDA cell line (AID 743042; further: nearly all actives have a fitted effect of over 55% in size; further: potency means the concentration at half of the fitted maximal effect)
Procedure, shortened: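 MDA-kb2 breast carcinoma cells carrying MMTV-luciferase (AR/GR responsive) were co-treated with compounds and the agonist R1881 for 16 h at 37C. Inhibition read as ONE-Glo luminescence; CellTiter-Fluor fluorescence measured in parallel for cytotoxicity.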

Row | Compound | Potency [1] | Potency [2] | Potency [3] | Potency [4] | outcome [5] | outcome [6] | Potency [7] | outcome [8] | outcome [9] | Potency [10]
1 | OCc1ccco1 | inactive | inactive | inactive | inactive | inactive | inactive |  |  |  | 
2 | CNC(=O)O/N=C/C(C)(C)SC | inactive | inactive | inactive | inactive | inactive | inactive |  |  |  | 
3 | CC(C)(C)C(=O)CCl | inactive | inactive | inactive | inactive | inactive | inactive | inactive | inactive | inactive | inactive
4 | CNC(=O)O/N=C/C(C)(C)S(C)(=O)=O | inactive | inactive | inactive | inactive | inactive | inactive | inactive | inactive | inactive | inactive
5 | c1ccc2c(c1)CCCC2 | inactive | inactive | inactive | inactive | inactive | inactive | inactive | inactive | inactive | inactive
6 | Nc1cccc(Cl)c1 | inactive | inactive | inactive | inactive | inactive | inactive |  |  |  | 
7 | COP(=S)(OC)Oc1ccc(SC)c(C)c1 | inactive | 54.5 µM (active) | inactive | inactive and 61.1 µM (active) | inactive | inactive |  |  |  | 
8 | Nc1cc(Cl)cc(Cl)c1 | inactive | inactive | inactive | inactive | inactive | inactive |  |  |  | 
9 | C=C(C)C(=O)OCC(CC)CCCC (configuration not stated) | inactive | inactive | inactive | inactive | inactive | inactive |  |  |  | 
10 | C=CC(=O)OCCCCCC(C)C | inactive | inactive | inactive | inactive | inactive | inactive | inactive | inactive | inactive | inactive
11 | COC(C)(C)CCCC(C)C/C=C/C(C)=C/C(=O)OC(C)C (configuration not stated) | inactive | 29.8 µM (active) and inactive | inactive | inactive | inactive | inactive | inactive | inactive | inactive | inactive
12 | O=[N+]([O-])c1cc([As](=O)(O)O)ccc1O | inactive | inactive | inactive | inactive | inactive | inactive |  |  |  | 
13 | N#Cc1ccccn1 | inactive | inactive | inactive | inactive | inactive | inactive |  |  |  | 
14 | O=P1(NCCCl)OCCCN1CCCl (configuration not stated) | inactive | inactive | inactive | inactive | inactive | inactive |  |  |  | 
15 | Nc1ncc([N+](=O)[O-])s1 | inactive | inactive | inactive | inactive | inactive | inactive |  |  |  | 
16 | CC12CC1(C)C(=O)N(c1cc(Cl)cc(Cl)c1)C2=O (configuration not stated) | inactive | inactive | 24.3 µM (active) | inactive | inactive | inactive | 6.14 µM (active) and 3.89 µM (active) | inactive | inactive | 19.3 µM (active) and 9.69 µM (active)
17 | Cl/C=C/Cl | inactive | inactive | inactive | inactive | inactive | inactive |  |  |  | 
18 | ClC(Cl)c1ccccc1 | inactive | inactive | inactive | inactive | inactive | inactive |  |  |  | 
19 | O=C(O)C1C(C(=O)O)C2(Cl)C(Cl)=C(Cl)C1(Cl)C2(Cl)Cl (configuration not stated) | inactive | inactive | inactive | inactive | inactive | inactive |  |  |  | 
20 | CC(C)c1cccc(C(C)C)c1O | inactive | inactive | inactive | inactive | inactive | inactive | inactive | inactive | inactive | inactive
21 | FC(F)(F)c1ccc(Cl)cc1 | inactive | inactive | inactive | inactive | inactive | inactive |  |  |  | 

Row | Compound | Potency [1] | Potency [2] | Potency [3] | Potency [4] | outcome [5] | outcome [6] | Potency [7] | outcome [8] | outcome [9] | Potency [10]
22 | CC(C)CCCCCCOC(=O)c1ccccc1C(=O)OCCCCCCC(C)C | inactive | inactive | inactive | inactive | inactive | inactive |  | inactive | inactive | inactive
23 | CNC(=O)O/N=C(\SC)C(=O)N(C)C | inactive | inactive | 61.1 µM (active) | 54.4 µM (active) | inactive | inactive | inactive | inactive | inactive | inactive
24 | Cc1cccc(N)c1C | inactive | inactive | inactive | inactive | inactive | inactive |  |  |  | 
25 | O=S(=O)(O)OOS(=O)(=O)O | inactive | inactive | inactive | inactive | inactive | inactive |  |  |  | 
26 | COC(=O)Nc1cccc(OC(=O)Nc2cccc(C)c2)c1 | inactive | inactive | inactive | inactive | inactive | inactive |  |  |  | 
27 | C[C@]12CC[C@H](O)CC1=CC[C@@H]1[C@@H]2CC[C@]2(C)C(=O)CC[C@@H]12 | inactive | 29.8 µM (active) | 26.6 µM (active) and 68.7 µM (active) and 54.5 µM (active) | 29.8 µM (active) and 61.2 µM (active) and 54.5 µM (active) | inactive | inactive |  |  |  | 
28 | CNC(=O)O/N=C/C(C)(C)S(C)=O (configuration not stated) | inactive | inactive | inactive | inactive | inactive | inactive |  |  |  | 
29 | COS(=O)(=O)OC | inactive | inactive | inactive | inactive | inactive | inactive |  |  |  | 
30 | CCOC(=O)CC(SP(=O)(OC)OC)C(=O)OCC (configuration not stated) | inactive | inactive | inactive | inactive | inactive | inactive |  |  |  | 
31 | CN(C)CCC#N | inactive | inactive | inactive | inactive | inactive | inactive |  |  |  | 
32 | CN(C)C(=O)C(c1ccccc1)c1ccccc1 | inactive | inactive | inactive | inactive | inactive | inactive |  |  |  | 
33 | CCSC(=O)N1CCCCCC1 | inactive | inactive | inactive | inactive | inactive | inactive |  |  |  | 
34 | O=[N+]([O-])c1ccc(Cl)cc1 | inactive | inactive | inactive | inactive | inactive | inactive |  |  |  | 
35 | CCOc1ccc(N)cc1 | inactive | inactive | inactive | 61.3 µM (active) and inactive | inactive | inactive |  |  |  | 
36 | O=C(O)COc1ccccc1 | inactive | inactive | inactive | inactive | inactive | inactive |  |  |  | 
37 | Cl[C@H]1OCCO[C@@H]1Cl | inactive | inactive | inactive | inactive | inactive | inactive |  |  |  | 
38 | CC(=O)/C=C/c1ccccc1 | inactive | inactive | inactive | inactive | inactive | inactive |  |  |  | 
39 | Cc1ccc(O)c(C)c1 | inactive | inactive | inactive | inactive | inactive | inactive |  |  |  | 
40 | OCCCCO | inactive | inactive | inactive | inactive | inactive | inactive |  |  |  | 
41 | Nc1ccc([As](=O)(O)O)cc1 | inactive | inactive | inactive and 29.8 µM (active) | inactive and 13.3 µM (active) | inactive | inactive |  |  |  | 
42 | Cc1cccc(N)c1 | inactive | inactive | inactive | inactive | inactive | inactive |  |  |  | 
